The values below come from PubChem BioAssay (EPA / NIEHS).

Assay [1] in a line: ATG_EGR_CIS: Attagene CIS-FACTORIAL HepG2 Assay for human Early Growth Response 1 (EGR1) (AID 2282938). The conditions noted are these: HepG2 Attagene CIS-FACTORIAL EGR reporter mRNA; actives raise or lower the signal. The gist of the method: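 Activity is taken as induction or loss of reporter mRNA versus DMSO, fitted bidirectionally. Transcripts from cis-regulated reporter units in transiently transfected HepG2 were measured after 24 h by RT-PCR with capillary electrophoresis.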

Assay [2] is described as follows: ATG_M_19_CIS: Attagene CIS-FACTORIAL HepG2 Assay for M19 Transcription Factor (Internal Marker) (AID 2282939). The settings on record: HepG2 Attagene CIS-FACTORIAL M19 internal marker reporter; actives raise or lower the signal. The gist of the method:
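Signals come from fluorescence of labelled reporter-specific PCR fragments resolved by capillary electrophoresis, following 24 h treatment of HepG2 cells transfected with cis-promoter reporter units; activity was fitted in both directions relative to DMSO.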

The nature of assay [3]: ATG_ERE_CIS: Attagene CIS-FACTORIAL HepG2 Assay for Estrogen Response Element (ERE) (AID 2282940). The conditions noted are these: HepG2 ERE cis-reporter, Attagene RNA transcript; actives raise or lower the signal. The gist of the method: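 Fluorescence of capillary-separated, FAM-labelled reporter cDNA fragments indicates reporter mRNA levels in HepG2 cells exposed to chemicals for 24 h. Transient transfection with cis-regulated units; data fitted in both directions against DMSO.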

A short description of assay [4]: ATG_Ets_CIS: Attagene CIS-FACTORIAL HepG2 Assay for human Erythroblast Transformation Specific (ETS) (AID 2282941). The conditions noted are these: HepG2 ETS cis-reporter transcription, actives raise or lower the signal. The gist of the method:
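HepG2 cells transiently transfected with cis-promoter reporter transcription units were dosed for 24 h; reporter mRNA was measured by RT-PCR, 6-FAM primer extension, HpaI digestion and capillary electrophoresis, with bidirectional fitting against DMSO baseline.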

Assay [5] addresses Hepatocyte nuclear factor 3-beta (Homo sapiens) (UniProt Q9Y261). Briefly: ATG_FoxA2_CIS: Attagene CIS-FACTORIAL HepG2 Assay for human Forkhead box A2 (FOXA2) (AID 2282942). The conditions noted are these: HepG2 cis-reporter transcription factor activity, 24 h; actives raise or lower the signal. The gist of the method:
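Reporter transcript induction is measured by fluorescence after capillary electrophoresis of RT-PCR products from HepG2 cells exposed 24 h. Cis-regulated reporter units report endogenous factor activity; curves fitted both directions against DMSO.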

Assay [6] can be described thus: ATG_FoxO_CIS: Attagene CIS-FACTORIAL HepG2 Assay for human Forkhead box O (FoxO) (AID 2282943). The conditions noted are these: HepG2 Attagene cis-reporter, FoxO element, mRNA; actives raise or lower the signal. The method in brief:
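Values reflect reporter mRNA induction or loss in HepG2 cells 24 h post-dosing, fitted bidirectionally with DMSO as negative control and baseline. Detection used RT-PCR and fluorescence capillary electrophoresis.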

A short description of assay [7]: ATG_GATA_CIS: Attagene CIS-FACTORIAL HepG2 Assay for human GATA Binding Protein (AID 2282944). The settings on record: HepG2 GATA cis-element reporter, Attagene multiplex mRNA; actives raise or lower the signal. The gist of the method: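 After transfecting HepG2 cells with multiple cis-regulated reporter units, chemicals are dosed for 24 h; isolated RNA undergoes RT-PCR and fluorescent labeling before capillary electrophoresis, with activity expressed against DMSO.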

Assay [8] is described as follows: ATG_GLI_CIS: Attagene CIS-FACTORIAL HepG2 Assay for human Zinc Finger Protein GLI1 (AID 2282945). The conditions noted are these: HepG2, Attagene cis-factorial reporter mRNA, GLI element; actives raise or lower the signal. The gist of the method: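 HepG2 cells transiently transfected with cis-promoter multiplexed reporter units report endogenous transcription factor activity. After 24 h chemical exposure, reporter mRNA was quantified by RT-PCR, 6-FAM labelling, HpaI digestion and capillary electrophoresis, with bidirectional fitting against DMSO.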

Assay [9] can be described thus: ATG_GRE_CIS: Attagene CIS-FACTORIAL HepG2 Assay for human Glucocorticoid Response Elements (GRE) (AID 2282947). The settings on record: HepG2 GRE cis-reporter, Attagene multiplex mRNA; actives raise or lower the signal. The method in brief:
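Following 24 h chemical exposure of transiently transfected HepG2 cells, total RNA was reverse-transcribed and reporter cDNA amplified, fluorescently labelled and sized by capillary electrophoresis. Signal gain or loss was fitted relative to DMSO vehicle.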

Assay [10] can be described thus: ATG_ISRE_CIS: Attagene CIS-FACTORIAL HepG2 Assay for human Interferon Regulatory Factor 1 (IRF1) binding to an Interferon-Stimulated Response Element (ISRE) (AID 2282948). The settings on record: HepG2 ISRE cis-reporter (Attagene), mRNA transcription readout; actives raise or lower the signal. The gist of the method:
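HepG2 cells transiently transfected with multiplexed cis-promoter reporter units; after 24 h compound exposure, reporter mRNA quantified by RT-PCR, FAM labelling, HpaI digestion and capillary electrophoresis. Bidirectional fit versus DMSO baseline.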

Assay [11] in a line: ATG_M_32_CIS: Attagene CIS-FACTORIAL HepG2 Assay for M32 Transcription Factor (Internal Marker) (AID 2282949).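 Also: background control marker of the multiplexed CIS panel rather than a real target.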 The conditions noted are these: HepG2 Attagene cis-factorial M32 reporter, mRNA; actives raise or lower the signal. The gist of the method:
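Fluorescent capillary electrophoresis peaks of HpaI-digested, FAM-labelled RT-PCR reporter products give the signal. Source: transiently transfected human liver HepG2 cells, 24 h after chemical dosing; bidirectional fitting against DMSO.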

Assay [12] in a line: ATG_M_06_CIS: Attagene CIS-FACTORIAL HepG2 Assay for M06 Transcription Factor (Internal Marker) (AID 2282950). The conditions noted are these: HepG2 Attagene CIS-FACTORIAL M06 internal marker reporter; actives raise or lower the signal. The gist of the method: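 HepG2 liver cells, 24 h exposure. Reporter transcripts from transfected cis-element constructs quantified by RT-PCR/capillary electrophoresis fluorescence. Bidirectional curve fit against DMSO.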

In assay [13] the target is Hypoxia-inducible factor 1-alpha (Homo sapiens) (UniProt Q16665). Nature of the assay: ATG_HIF1a_CIS: Attagene CIS-FACTORIAL HepG2 Assay for human Hypoxia Inducible Factor 1 (HIF1A) (AID 2282951). The conditions noted are these: HepG2 Attagene cis-factorial HIF1a reporter transcription; actives raise or lower the signal. The method in brief: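 Fluorescence intensity of capillary-separated, 6-FAM-labelled reporter amplicons gives mRNA induction in HepG2 cells carrying transfected cis-promoter reporter units; cells exposed 24 h, responses fitted up or down from DMSO.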
Hypoxia-inducible factor 1-alpha (Homo sapiens), sequence (Q16665 whole entry, looked up): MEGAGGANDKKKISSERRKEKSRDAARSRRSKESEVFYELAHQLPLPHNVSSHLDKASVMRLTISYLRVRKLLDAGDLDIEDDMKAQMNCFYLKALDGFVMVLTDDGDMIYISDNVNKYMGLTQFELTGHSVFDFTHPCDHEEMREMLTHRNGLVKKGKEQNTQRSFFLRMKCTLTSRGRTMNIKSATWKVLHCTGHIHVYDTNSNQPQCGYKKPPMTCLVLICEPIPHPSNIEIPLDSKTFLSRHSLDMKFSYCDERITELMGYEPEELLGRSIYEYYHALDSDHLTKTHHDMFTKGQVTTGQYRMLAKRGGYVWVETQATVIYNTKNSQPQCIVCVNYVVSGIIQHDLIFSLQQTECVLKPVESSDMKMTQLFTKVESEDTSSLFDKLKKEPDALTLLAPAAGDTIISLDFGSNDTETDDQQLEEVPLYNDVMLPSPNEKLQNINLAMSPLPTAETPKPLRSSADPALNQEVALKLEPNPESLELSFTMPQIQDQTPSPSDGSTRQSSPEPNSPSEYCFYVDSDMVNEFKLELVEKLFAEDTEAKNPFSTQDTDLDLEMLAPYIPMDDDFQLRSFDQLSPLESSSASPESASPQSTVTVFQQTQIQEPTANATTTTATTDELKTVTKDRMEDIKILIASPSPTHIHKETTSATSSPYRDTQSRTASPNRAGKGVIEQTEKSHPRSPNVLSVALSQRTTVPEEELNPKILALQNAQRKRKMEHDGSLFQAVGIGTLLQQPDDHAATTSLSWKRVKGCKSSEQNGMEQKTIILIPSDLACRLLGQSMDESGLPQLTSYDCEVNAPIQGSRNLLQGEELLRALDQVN

The target of assay [14] is Hepatocyte nuclear factor 6 (Homo sapiens) (UniProt Q9UBC0). Briefly: ATG_HNF6_CIS: Attagene CIS-FACTORIAL HepG2 Assay for human Hepatocyte Nuclear Factor 6 (HNF6) (AID 2282952). The settings on record: HepG2 Attagene cis-factorial HNF6 reporter transcription; actives raise or lower the signal. The gist of the method:
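HepG2 cells transiently transfected with cis-element-driven multiple reporter transcription units, dosed 24 h; reporter mRNA quantified by RT-PCR, FAM primer extension, HpaI digestion and capillary electrophoresis; bidirectional fit versus DMSO baseline.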

Assay [15] can be described thus: ATG_MRE_CIS: Attagene CIS-FACTORIAL HepG2 Assay for human Metal Responsive Element (MRE) (AID 2282954). The settings on record: HepG2 MRE cis-reporter transcription, Attagene multiplex; actives raise or lower the signal. The method in brief: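 Step one: transfect HepG2 with cis-regulated reporter units. Step two: dose 24 h. Step three: isolate RNA, RT-PCR, 6-FAM label, HpaI digest, capillary electrophoresis. Fit bidirectionally to DMSO.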

The nature of assay [16]: ATG_PBREM_CIS: Attagene CIS-FACTORIAL HepG2 Assay for human Phenobarbital-responsive Enhancer Module (PBREM) (AID 2282955). The settings on record: HepG2 PBREM cis-reporter, Attagene multiplexed transcription; actives raise or lower the signal. The method in brief:
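Cells were transfected with cis-element reporter units and treated for 24 h, after which RNA was extracted and reporter transcripts measured by RT-PCR and capillary electrophoresis.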

The target of assay [17] is Paired box protein Pax-6 (Homo sapiens) (UniProt P26367). Briefly: ATG_Pax6_CIS: Attagene CIS-FACTORIAL HepG2 Assay for human Paired Box 6 (PAX6) (AID 2282956). The conditions noted are these: HepG2 CIS-FACTORIAL PAX6 reporter transcription, RNA readout; actives raise or lower the signal. The method in brief: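 HepG2 cells transiently transfected with multiplexed cis-promoter reporter units (endogenous TF activity) were dosed for 24 h. Reporter mRNA was quantified by RT-PCR, 6-FAM labeling, HpaI digestion and capillary electrophoresis; bidirectional fitting versus DMSO baseline.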
Paired box protein Pax-6 (Homo sapiens), sequence (P26367 whole entry, looked up): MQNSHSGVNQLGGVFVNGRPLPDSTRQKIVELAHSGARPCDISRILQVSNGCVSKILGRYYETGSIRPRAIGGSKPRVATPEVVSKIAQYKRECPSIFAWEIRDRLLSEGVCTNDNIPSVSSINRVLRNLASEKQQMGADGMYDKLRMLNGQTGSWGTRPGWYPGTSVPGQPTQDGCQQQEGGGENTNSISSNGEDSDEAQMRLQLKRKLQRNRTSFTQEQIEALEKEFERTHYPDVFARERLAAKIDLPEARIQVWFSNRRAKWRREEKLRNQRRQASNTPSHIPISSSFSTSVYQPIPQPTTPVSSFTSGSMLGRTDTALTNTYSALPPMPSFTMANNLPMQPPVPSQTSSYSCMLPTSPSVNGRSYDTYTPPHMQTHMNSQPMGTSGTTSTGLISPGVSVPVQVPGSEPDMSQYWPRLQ

Assay [18] concerns the target Bile acid receptor (Homo sapiens) (UniProt Q96RI1). Nature of the assay: ATG_IR1_CIS: Attagene CIS-FACTORIAL HepG2 Assay for human Nuclear Receptor Subfamily 1 Group H Member 4 (NR1H4), IR1 submotif (AID 2282946). The conditions noted are these: IR1 reporter transcription, actives raise or lower the signal. The method in brief:
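Transient MRTU transfection, HepG2; 24 h dosing; RNA → RT-PCR → 6-FAM primer extension → HpaI digest → capillary electrophoresis fluorescence. Gain/loss of signal fitted relative to DMSO.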

Assay [19] addresses Heat shock factor protein 1 (Homo sapiens) (UniProt Q00613). Nature of the assay: ATG_HSE_CIS: Attagene CIS-FACTORIAL HepG2 Assay for human Heat Shock Transcription Factor 1 (HSE) (AID 2282953). The conditions noted are these: HepG2 HSE cis-reporter, Attagene RNA transcription; actives raise or lower the signal. The gist of the method: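 Endogenous transcription factor activity captured via cis-promoter reporter units transfected into HepG2; treatment lasted 24 h. Fluorescence intensity of reporter fragments analysed with bidirectional curve fitting, DMSO baseline.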

The source made the active and inactive calls. The calls were made as follows: active = hit-call score of the fitted dose curve at least 0.9, where 1 is the maximum; inactive = score below 0.9.

Heat shock factor protein 1 (Homo sapiens), sequence (Q00613 whole entry, looked up, the tested form may be a part): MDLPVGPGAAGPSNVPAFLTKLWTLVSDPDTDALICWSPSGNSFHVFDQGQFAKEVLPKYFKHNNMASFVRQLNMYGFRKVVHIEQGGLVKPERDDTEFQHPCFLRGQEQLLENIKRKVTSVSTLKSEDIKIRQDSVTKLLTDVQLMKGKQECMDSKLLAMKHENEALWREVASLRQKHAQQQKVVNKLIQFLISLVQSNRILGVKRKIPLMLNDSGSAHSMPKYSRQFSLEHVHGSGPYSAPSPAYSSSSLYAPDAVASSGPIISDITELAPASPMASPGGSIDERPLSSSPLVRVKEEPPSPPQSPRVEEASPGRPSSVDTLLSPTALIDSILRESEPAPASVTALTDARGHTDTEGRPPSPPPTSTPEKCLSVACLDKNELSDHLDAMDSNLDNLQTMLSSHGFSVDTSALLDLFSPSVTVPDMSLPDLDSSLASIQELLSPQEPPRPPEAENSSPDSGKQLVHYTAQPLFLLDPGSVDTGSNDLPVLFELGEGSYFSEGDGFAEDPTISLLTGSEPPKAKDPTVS
Bile acid receptor (Homo sapiens), sequence (Q96RI1 whole entry, looked up): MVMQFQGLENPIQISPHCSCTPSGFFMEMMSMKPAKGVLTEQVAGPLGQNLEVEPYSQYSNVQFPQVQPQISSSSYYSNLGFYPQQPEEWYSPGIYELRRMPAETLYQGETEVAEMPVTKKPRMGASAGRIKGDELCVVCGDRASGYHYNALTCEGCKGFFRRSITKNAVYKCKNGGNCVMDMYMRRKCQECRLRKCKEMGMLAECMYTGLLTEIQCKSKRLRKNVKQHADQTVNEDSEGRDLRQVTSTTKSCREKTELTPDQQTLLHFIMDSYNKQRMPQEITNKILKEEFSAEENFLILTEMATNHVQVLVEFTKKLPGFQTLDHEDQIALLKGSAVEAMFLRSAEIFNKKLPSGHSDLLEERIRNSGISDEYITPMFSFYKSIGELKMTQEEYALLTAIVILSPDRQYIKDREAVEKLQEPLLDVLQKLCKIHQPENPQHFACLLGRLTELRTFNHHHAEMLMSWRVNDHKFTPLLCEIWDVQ
Hepatocyte nuclear factor 3-beta (Homo sapiens), sequence (Q9Y261 whole entry, looked up): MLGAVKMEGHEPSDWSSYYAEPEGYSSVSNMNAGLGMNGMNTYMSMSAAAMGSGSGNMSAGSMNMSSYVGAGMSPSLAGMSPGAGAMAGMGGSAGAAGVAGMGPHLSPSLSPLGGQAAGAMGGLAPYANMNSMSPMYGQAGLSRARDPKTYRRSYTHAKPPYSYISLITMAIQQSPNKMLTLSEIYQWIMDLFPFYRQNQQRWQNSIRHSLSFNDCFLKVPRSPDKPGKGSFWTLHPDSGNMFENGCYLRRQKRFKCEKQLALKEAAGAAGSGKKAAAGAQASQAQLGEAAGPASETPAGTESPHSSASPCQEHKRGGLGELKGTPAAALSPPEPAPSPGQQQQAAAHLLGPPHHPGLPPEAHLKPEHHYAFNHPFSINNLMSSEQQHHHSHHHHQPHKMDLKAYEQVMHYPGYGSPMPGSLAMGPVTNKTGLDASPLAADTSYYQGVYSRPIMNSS
Hepatocyte nuclear factor 6 (Homo sapiens), sequence (Q9UBC0 whole entry, looked up): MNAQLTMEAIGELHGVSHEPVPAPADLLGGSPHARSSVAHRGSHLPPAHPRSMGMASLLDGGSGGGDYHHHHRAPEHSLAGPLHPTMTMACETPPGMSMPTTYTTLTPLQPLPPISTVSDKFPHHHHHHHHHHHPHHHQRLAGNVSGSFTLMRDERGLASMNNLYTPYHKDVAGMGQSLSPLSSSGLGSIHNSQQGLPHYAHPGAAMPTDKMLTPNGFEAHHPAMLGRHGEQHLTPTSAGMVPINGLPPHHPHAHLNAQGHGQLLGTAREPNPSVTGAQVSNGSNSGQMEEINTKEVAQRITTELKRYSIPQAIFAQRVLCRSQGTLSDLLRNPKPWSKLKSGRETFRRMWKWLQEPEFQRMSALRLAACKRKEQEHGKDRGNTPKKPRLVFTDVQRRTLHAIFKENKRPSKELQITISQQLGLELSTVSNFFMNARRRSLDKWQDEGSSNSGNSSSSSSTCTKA

Broadly, the AC50 is the midpoint of the concentration-response curve, whichever way the signal moves. `CS(=O)(=O)c1ccc(C(=O)C2C(=O)CCCC2=O)c(Cl)c1COCC(F)(F)F`: the result in assay [1], in assay [2], in assay [4], in assay [5], in assay [6] and in assay [7] was inactive. Besides, the result in assay [8], in assay [9], in assay [10], in assay [11], in assay [12] and in assay [13] was inactive. For the same compound, the outcome in assay [14], in assay [15], in [16] and in assay [17] was inactive. For the same compound, in assay [3], the AC50 is 27.3 µM (active).

For the compound `Cc1ccccc1OP(=O)(Oc1ccccc1C)Oc1ccccc1C`, the outcome in assay [1], in assay [2], in assay [4], in assay [5], in [6] and in assay [7] was inactive. In addition, the compound was classed as inactive in [8], in [18], in [9], in [11], in assay [12] and in assay [13]. The outcome in [14], in [16] and in assay [17] was inactive. Further, the AC50 in assay [3] was 3.04 µM (active); in assay [10], 7 µM (active); in [15] it was 10.8 µM (active).

Take `CCCCC(CC)C(=O)Cl` (stereo not drawn): the compound was called inactive in [1], in assay [2], in [3], in assay [4], in [5] and in [6]. Further, the compound was classed as inactive in assay [7], in [8], in [18], in assay [9], in assay [10] and in [11]. For the same compound, the call in assay [12], in assay [13], in [14], in assay [15], in assay [16] and in assay [17] was inactive.

As to `O=C/C(Cl)=C(/Cl)C(=O)O`, the AC50 in [1] was 145 µM (active); in [6], 132 µM (active); in assay [18], 46 µM (active); in assay [10], 100 µM (active); in assay [14] it was 136 µM (active); in [19], 151 µM (active). The AC50 in [15] was 136 µM (active); in assay [17], 132 µM (active). For the same compound, the compound was called inactive in [2], in assay [3], in [4], in [5], in assay [7] and in assay [8]. For the same compound, the compound was classed as inactive in [9], in assay [11], in assay [12], in assay [13] and in [16].

As to `OCC(c1ccc(Cl)cc1)c1ccc(Cl)cc1`, the half-maximal activity concentration (AC50) was 53.2 µM (active) in assay [1]; 48.5 µM (active) in [2]; 52.8 µM (active) in assay [7]; 61.5 µM (active) in [8]; 49.9 µM (active) in [18]; 54.6 µM (active) in assay [10]. In addition, the AC50 was 55.3 µM (active) in assay [13], 56.6 µM (active) in assay [14], 52.8 µM (active) in assay [19] and 58.9 µM (active) in assay [15]. Moreover, the call in assay [3], in assay [5], in [6], in assay [9], in [11] and in [17] was inactive.

For the compound `c1cc[c]([Sb]([c]2ccccc2)[c]2ccccc2)cc1`, the compound was called inactive in assay [1], in assay [2], in assay [4], in assay [5], in [6] and in assay [7]. Also, the call in assay [8], in assay [18], in assay [9], in assay [11], in assay [12] and in assay [13] was inactive. The outcome in [14], in [15], in assay [16] and in [17] was inactive.

For the compound `CCOP(=S)(OCC)Oc1ccc(Cl)cc1Cl`, the compound was called inactive in [1], in assay [2], in assay [4], in assay [5], in assay [6] and in [7]. The outcome in [8], in [9], in assay [12], in assay [13], in assay [14] and in assay [19] was inactive. The compound was called inactive in assay [15], in [16] and in assay [17]. In assay [3], the AC50 is 10.1 µM (active).

Regarding `CCCCC(CC)COC(=O)Cl` (stereo not drawn), the outcome in [1], in assay [2], in [3], in assay [4], in assay [5] and in assay [6] was inactive. The result in assay [7], in assay [8], in [18], in assay [9], in assay [11] and in [12] was inactive. Moreover, the compound was called inactive in [13], in assay [14], in assay [19], in assay [15], in assay [16] and in assay [17].
